The whole screen tested about 6,200 compounds, of which about 2,900 (47%) were called active. The set was probably picked from earlier hits. The list shows a part of the results. A number with no mark means an inactive call. Cut-off read from the data, not from the text of the source: active = inhibition above about 50%; inactive = the rest.

The nature of the test: Mycobacterium tuberculosis growth inhibition, primary screen (AID 1259343). To be noted: inhibition: at 10 µM, active compounds read high; outcome: 10 uM.
By inhibition is commonly meant the relative decrease from the control value, in per cent. In the case of `CN(C)c1ccc(Nc2nc3ccccc3n3nnnc23)cc1`, the inhibition is 11.8%. As for `Cc1cn2c3c(=O)n(CC(=O)C(C)(C)C)c(=O)n(C)c3nc2n1C1CCCC1`, the figure is -30.1%; as for `CCOC(=O)C1(Cc2cccc(OC)c2)CCN(CC#Cc2ccccc2)CC1`, 28.5%; as for `O=S(=O)(c1ccc(Cl)cc1)c1nc(Nc2ccc(F)cc2F)sc1Cl`, 82.6% (active).

Regarding `O=S(=O)(Nc1cc(Cl)ccc1-n1cncn1)c1ccc(F)cc1`, the inhibition was 66% (active). Take `CCCCNC(=S)N(C)N=Cc1sccc1C`: the inhibition is 29%. The result for `CCN=c1scc(-c2ccc(Br)cc2)n1/N=C1\C(=O)N(C)c2ccccc21` reads 20.4%; that for `Cc1cc(=O)[nH]c(-n2nc(C)cc2NC(=O)C(C)C)n1`, 100% (active). As for `COCC(C)NC(=O)CCc1nnc(CCC2CCCCC2)o1` (stereo unspecified), the entry is “inactive”; as for `Cc1cccc(N2CCN(C(C)C(=O)Nc3cc(C)on3)CC2)c1` (stereo unspecified), 85.9% (active); as for `Cc1cc(OCC2CN(C(=O)Cc3cccc(Cl)c3)CCO2)ccc1Cl` (stereo unspecified), 31%. As for `CCOc1c(Br)cc(C=CC(=O)c2ccc(F)cc2)cc1OC`, the figure is -23.1%.

Regarding `O=S(=O)(Nc1ccc(OC(F)(F)F)cc1)c1ccc(F)c(F)c1`, the inhibition was 16%. Regarding `Cc1cccc(Nc2ccc(NCCNS(=O)(=O)c3ccc(F)cc3)nn2)n1`, the inhibition is 30.2%. As for `Cc1nc(CSCC(=O)Nc2ccc(C)c(Cl)c2)no1`, the figure is 39.4%. As for `CC(Nc1cc(N2CCNCC2)ccc1[N+](=O)[O-])C12CC3CC(CC(C3)C1)C2` (stereo unspecified), the figure is 59.9% (active); as for `CN(Cc1nc(COc2ccccc2)no1)CC1CCOCC1`, 29.5%; as for `O=[N+]([O-])c1cc(S(=O)(=O)Nc2cc(Cl)ccc2F)ccc1F`, 47.3%. As for `CCC(C)(C)NS(=O)(=O)c1ccc(Cl)c(Cl)c1`, the figure is 82.7% (active).

Regarding `Cc1cccc(NC(=O)c2n[nH]c([N+](=O)[O-])c2Br)c1C`, the inhibition is 86.8% (active).

Consider `CC(C)(C)NC(=O)[C@H]1CC[C@H]2[C@@H]3CC[C@H]4NC(=O)C=C[C@]4(C)[C@H]3CC[C@]12C`, for which the inhibition was 86.4% (active).

In the case of `O=C(CCC1CCN(C(=O)CCc2ccccc2)CC1)Nc1ccc2c(c1)OCCO2`, the inhibition was 0.33%. The result for `O=S(N1CCc2ccccc2C1)C12CC3CC(CC(C3)C1)C2` (stereo unspecified) reads 80.3% (active); that for `CC(C)CCNCC(O)CON=C1c2ccccc2-c2ccccc21` (stereo unspecified), 84.8% (active); that for `C=CCN=c1scc(-c2ccc(Br)cc2)n1N=Cc1cccnc1`, -5.61%. As for `Cc1sc2nc(CSc3ccc(Br)cc3)nc(-n3ccnc3)c2c1C`, the figure is -19.2%; as for `COc1cccc(C(C)N(C)Cc2nc(Cc3cccc(F)c3)no2)c1` (stereo unspecified), 65.5% (active). As to `C=CCN=c1scc(-c2ccccc2)n1N=Cc1ccccn1`, the inhibition is 20.3%. Turning to `Cc1cc(NC(=O)c2ccccc2C)n(-c2nc3c(c(=O)[nH]2)CCC3)n1`, the inhibition is 100% (active). As for `O=C(Nc1ccc(-c2ccco2)cc1)C1CCCN(C(=O)CCN2CCCO2)C1` (stereo unspecified), the figure is 82.8% (active).

On to `CCOc1ccc(OCCCOc2ccc(C)cc2)cc1`, for which the inhibition is -3.92%.

As to `O=C(Nc1nc(CN2CCCCC2)cs1)c1cc(F)cc(F)c1`, the inhibition was -30.9%. As to `Fc1ccc(Nc2ccc3ccccc3n2)cc1Cl`, the inhibition was 22.7%. As for `Cc1cc(NC(=O)c2ccccc2)n(-c2nc3c(c(=O)[nH]2)CCC3)n1`, the figure is -26.4%; as for `CC1(Cc2ccccc2F)C(=O)Nc2ccc(-c3cccnc3)cc21` (stereo unspecified), 55.3% (active); as for `COc1ccc(Nc2ncnc3c2cnn3Cc2ccc(C)cc2)cc1`, 23.5%. As for `CCOC(=O)CC(=O)N1CCC(c2nc(-c3ccc(Cl)cc3)no2)CC1`, the figure is 57.3% (active). As for `CN(Cc1ccccc1C(F)(F)F)c1ncc(C(N)=O)cc1Cl`, the figure is 39.2%; as for `O=S(=O)(/C=C/c1ccc(Cl)cc1)Oc1ccc(F)c(F)c1`, 92.7% (active).

Regarding `Cc1ccc(Sc2ccc(C(=O)NC3CC3)cn2)cc1`, the inhibition is 11.2%. `CC1Cc2cc(-c3cc(C(=O)O)no3)ccc2O1` (stereo unspecified): the inhibition is 27.8%. For `Cc1cc(C(=O)NCCc2ccccc2)n2nc(-c3ccccc3)cc2n1`, the inhibition was 81.8% (active). As for `Cc1nc2ccccc2c(=O)n1NC(=S)NC(=O)c1ccc(Br)cc1`, the figure is 40.8%; as for `Clc1ccc(Cc2noc(-c3cccs3)n2)c(Cl)c1`, 84.3% (active). As for `Cc1nonc1C(=O)N1CCCC(C(=O)c2ccc(Oc3ccccc3)cc2)C1` (stereo unspecified), the figure is 13.8%. Regarding `CCc1cc(=O)[nH]c(-n2nc(C)cc2NC(=O)C(C)C)n1`, the inhibition was 101% (active).

Consider `C=CCn1c(=NC(=O)c2ccc(OC)cc2)sc2cccc(OC)c21`, for which the inhibition is 39.7%. As for `COc1ccccc1C=CC(=O)c1ccc(Cl)cc1`, the figure is 46.9%. As for `Cc1ccc(F)c(OCC2CN(CC(C)O)CCO2)c1` (stereo unspecified), the figure is 102% (active). `N#Cc1ncn(Cc2nc3scc(-c4ccc(Br)cc4)c3c(=O)[nH]2)n1`: the inhibition was 50.4% (active).

In the case of `CC(C)(C)N=C1NN=C(c2c[nH]c3ccccc23)CS1`, the inhibition was -10%. As for `CC(C)(CNC(=O)c1ccccn1)c1ccccc1`, the figure is 65.7% (active); as for `NC(=O)c1csc(C(=O)NC2CC2c2cccc(Cl)c2)c1` (stereo unspecified), 27.2%.

Regarding `CC(C)CCNC(=O)Cc1csc(SCc2ccc(Cl)cc2)n1`, the inhibition was 68.8% (active).

Turning to `O=C(COc1ccc(F)cc1)N1CCOC(COCc2c(Cl)cccc2Cl)C1` (stereo unspecified), the inhibition is 34%.

Regarding `O=C(Nc1ccc(Oc2ccccc2)nc1)C1CCN(C(=O)c2ccco2)CC1`, the inhibition is 90.5% (active). As for `CN1CCc2c(sc(NC(=O)c3cccs3)c2-c2nc3ccccc3s2)C1`, the figure is 45.1%; as for `CCC(C)n1nccc1NC(=O)c1n[nH]c2ccccc2c1=O` (stereo unspecified), 3.7%. Take `CCCOC(=NCCCN(C)C)NC(=O)c1ccc(Cl)c(Cl)c1`: the inhibition was 43.6%. For `NC(=NC1C2CC3CC(C2)CC1C3)Nc1ccc(I)cc1` (stereo unspecified), the inhibition is 42.8%. The result for `CCSc1nnc(-c2ccc(Cl)cc2Cl)o1` reads 100% (active); that for `O=C(Nc1ncccc1OC(F)F)c1cncc(Br)c1`, 89.3% (active); that for `CCCc1ccc(C(O)c2ncc(-c3cccc(C)c3)[nH]2)cc1` (stereo unspecified), 19.5%. For the compound `Cc1sc(NC(=O)C2CC2)c(C(=O)N2CCc3ccccc32)c1C`, the inhibition is -6.91%.

`Cc1cc(NC(=O)CSc2nc3ccccc3c(=O)n2C2CCCC(C)C2C)on1` (stereo unspecified): the inhibition was 9.06%. Regarding `COc1ccc(-c2nc(Nc3ccc(Cl)nc3)sc2C)cc1`, the inhibition is 25.9%. The result for `Cc1cc(C(F)(F)F)c2c(n1)sc1c(O)cc(=O)[nH]c12` reads 27.2%; that for `COC(=O)c1c(NC(=O)c2ccccc2Br)sc(C)c1C`, 88.2% (active); that for `C=CCn1c(SCCCC)nc(O)cc1=O`, 33.7%.

As to `O=c1[nH]c2c(Cl)c(Cl)c(Cl)cc2o1`, the inhibition is 31.7%. The result for `CCCCN(CCCC)CCCCSc1ccc(O)cc1` reads 74.1% (active); that for `Cc1cc(C(C)(C)CC(C)(C)C)ccc1OCCOCC[N+](C)(C)Cc1ccccc1`, 87.5% (active); that for `CC(SC(=S)N1CCCC1)c1nc(C2CC2)no1` (stereo unspecified), -46.6%. The result for `Cc1ccc(OCc2cn(-c3ccc(Cl)cc3)nn2)cn1` reads 24.1%; that for `Cc1[nH]n2c(=O)cc(C(C)C)nc2c1-c1ccccc1`, 100% (active). As for `CC(=NNc1ncnc2sc3c(c12)CCC3)c1cc2ccccc2o1`, the figure is 24.7%; as for `Cc1nc(SCc2nc3ccccc3o2)c2ccccc2n1`, 51.7% (active); as for `CC(c1ccccc1)N1CCN(c2ccc([N+](=O)[O-])cc2)CC1` (stereo unspecified), 56.5% (active). With `NC(N)=NCCCCN=C(N)N`, the inhibition is 0.43%. Regarding `Cc1ccc(-c2nc(-c3ccc(Br)cc3)no2)cc1`, the inhibition is 11.5%. Turning to `CCCc1cc(=O)[nH]c(-n2nc(C)cc2NC(=O)C2c3ccccc3Oc3ccccc32)n1`, the inhibition is 99% (active). For the compound `CCCCSc1nsc(NC(C)=O)n1`, the inhibition is 71.7% (active).

For `Cc1ccc(-n2nc(C)c3c(=O)c(C(=O)N4c5ccccc5CC4C)c[nH]c32)cc1` (stereo unspecified), the inhibition was 54.2% (active). Regarding `O=c1oc2ccccc2c(O)c1C(c1ccccc1O)c1c(O)c2ccccc2oc1=O`, the inhibition was 90.2% (active). As for `O=S(=O)(NN=C1c2ccccc2-c2ccccc21)c1ccccc1`, the figure is -15.8%; as for `COc1ccc(NC(=O)c2sc(=O)n(Cc3cccc(F)c3)c2C)cc1`, 60.5% (active); as for `Cc1ccc(NS(=O)(=O)c2cc(Cl)cc(Cl)c2)cc1`, 88.4% (active). For the compound `CN(Cc1nc(COc2ccccc2)no1)CC1Cc2ccccc2O1` (stereo unspecified), the inhibition is 53.6% (active). On to `Cc1cccc2c3c(ccc12)C1=C(C(=O)C3=O)C(C)CO1` (stereo unspecified), for which the inhibition was 82.3% (active). On to `CCC(=NNC(=O)c1ccc(F)cc1)c1cc(Cl)cc(Cl)c1O`, for which the inhibition was 53.1% (active). As for `S=c1[nH]nc(COc2ccccc2Cl)o1`, the figure is -28.9%; as for `COCc1nc(N2CCNCC2)c2c3c(sc2n1)CCCC3`, 94.1% (active); as for `O=C(CCc1nc2ccccc2o1)N1CC=C(c2ccccc2)CC1`, 29.9%. As for `Fc1cccc2sc(Nc3nnc(-c4cccs4)o3)nc12`, the figure is 101% (active); as for `Cc1occc1C(=O)N1CCCC(C(=O)c2ccc(Oc3ccccc3)cc2)C1` (stereo unspecified), 17%.

On to `CC1CCN(C(=O)CSc2nnc(C(C)Oc3ccc(F)cc3)o2)CC1` (stereo unspecified), for which the inhibition was -37.3%.

With `O=S(=O)(Nc1ccc(F)c(F)c1F)c1ccc(Cl)c2ncccc12`, the inhibition is 63% (active). As for `Cc1ccc(C#N)cc1NC(=O)c1ccc(C(F)(F)F)cc1`, the figure is -17.1%. The result for `COc1cc(-c2cccc(O)c2)ncn1` reads 93.2% (active); that for `CC(C)(C)C(=O)NC(=S)NC1=CC2N=C(c3ccncc3)OC2C=C1` (stereo unspecified), 54.2% (active).

On to `CC1CCN(S(=O)(=O)N2CC=C(c3c[nH]c4ccccc34)CC2)CC1`, for which the inhibition was 29.2%.

These data come from PubChem BioAssay AID1259343 (VanderVen Lab, College of Veterinary Medicine, Cornell …, 2017).
